{"source": "PubChem BioAssay AID504332", "about": "(National Center for Advancing Translational Sciences (NCATS), 2011)", "note": "Out of some 350,000 compounds screened, about 31,000 (8.9%) were called active. Inconclusive results (about 15%) are left out. Shown is part of a subset that was picked to be rich in actives. Entries that show only a call come without a potency. Values without a mark were called inactive. Calls follow the shape of the dose curve; as a rule, active = well fitted inhibition curve with a large enough effect; inconclusive = small, poorly fitted or top-dose-only effect; inactive = no such curve, though single readings can be large or run the other way. Potency is read from the fitted curve at half-maximal effect.", "data": [{"target": "Histone-lysine N-methyltransferase EHMT2 (Homo sapiens) (UniProt Q96KQ7)", "sequence (Q96KQ7 913-1193 limits assumed)": "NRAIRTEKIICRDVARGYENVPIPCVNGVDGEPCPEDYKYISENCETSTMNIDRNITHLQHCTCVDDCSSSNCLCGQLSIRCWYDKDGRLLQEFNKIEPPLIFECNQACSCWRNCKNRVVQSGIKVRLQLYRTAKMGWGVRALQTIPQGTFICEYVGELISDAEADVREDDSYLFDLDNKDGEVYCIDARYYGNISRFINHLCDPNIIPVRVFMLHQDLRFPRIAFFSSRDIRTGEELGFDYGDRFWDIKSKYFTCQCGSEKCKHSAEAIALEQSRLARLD", "assay": "qHTS Assay for Inhibitors of Histone Lysine Methyltransferase G9a; also: nearly all actives have a fitted effect of over 75% in size", "settings": "G9a H3K9 monomethylation, AlphaScreen, 2 h; series mostly up to 59 µM", "how_it_was_run": "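Compounds were preincubated with 20 nM G9a for 15 min, after which biotinylated H3K9 peptide (500 nM) and SAM (20 uM) started a 2 h room-temperature reaction. Monomethylated product was quantified by antibody-based AlphaScreen chemiluminescence.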", "values": [{"smiles": "COc1ccc(NC(=O)CN(C)C(=O)c2n[nH]c3ccccc23)cc1", "Potency": "inactive"}, {"smiles": "CCN(CC)c1ccc(S(=O)(=O)N2CCCCC2)cc1NC(=O)C1=COCCO1", "Potency": "inactive"}, {"smiles": "O=C(NCCCNCc1ccccc1)c1ccc(/C=N/O)nc1", "Potency": "14.1 µM (active)"}, {"smiles": "CCc1ccccc1OCCSc1nc(-c2cccs2)nc2cc(=O)[nH]n12", "Potency": "inactive"}, {"smiles": "C=CCc1cccc2cc(C(=O)OCC)c(=O)oc12", "Potency": "inactive"}, {"smiles": "CC(C)CC(=O)N1CCN(Cc2cccc(Cl)c2)CC1", "Potency": "22.4 µM (active)"}, {"smiles": "CC1CCN(C2=NC(=O)/C(=C/c3ccc(O)cc3)S2)CC1", "Potency": "inactive"}, {"smiles": "Cc1ccc(/C=C/C(=O)Nc2ccc([N+](=O)[O-])c(NC(=O)/C=C/c3ccc(C)o3)c2)o1", "Potency": "22.4 µM (active)"}, {"smiles": "O=C(Nc1ccc2c(c1)nc1n2CCCCC1)c1cc(S(=O)(=O)N2CCOCC2)ccc1Cl", "activity, negative = inhibition": "14.4% [at 102 µM]"}, {"smiles": "COc1ccc(-c2cn(-c3ccc(C)cc3)c(=O)n2CC(=O)Nc2ccc(OC)c(OC)c2)cc1", "Potency": "inactive"}, {"smiles": "O=C(CSc1nnc(-c2ccncc2)n1-c1ccccc1)Nc1ccc(Cl)c(Cl)c1", "Potency": "inactive"}, {"smiles": "CCOCCCNC(=O)C(NC(=O)Cc1c[nH]c2ccccc12)c1ccc(OC)cc1", "note": "(configuration not stated)", "Potency": "inactive"}, {"smiles": "Cc1ccc(C(=O)NCCNC(=O)c2ccccc2)cc1", "Potency": "inactive"}, {"smiles": "CC(C)NC(=O)NC(=O)CSc1nnc(-c2ccccc2F)n1N", "Potency": "inactive"}, {"smiles": "Cc1ccc(C)c(NC(=O)CCC(=O)NNC(=O)c2cccs2)c1", "Potency": "inactive"}, {"smiles": "O=C1C=C(c2ccc(Cl)cc2)C(=O)N1Nc1ccccc1", "Potency": "7.94 µM (active)"}, {"smiles": "Cc1nn(CC(=O)O)c(=O)c2cc3cc(F)ccc3n12", "Potency": "inactive"}, {"smiles": "CCOC(=O)C1CCN(c2csc3ccc(C)cc3c2=O)CC1", "Potency": "inactive"}, {"smiles": "C/C(CC(=O)NCc1ccc(Cl)cc1)=N\\NC(=O)COc1ccc(C)cc1Br", "Potency": "inactive"}, {"smiles": "COCCNC(=S)Nc1cc(S(=O)(=O)N2CCOCC2)ccc1N1CCCCC1", "Potency": "2 µM (active)"}, {"smiles": "CCOC(=O)C1=C(c2ccccc2)Nc2ncnn2C1c1ccc(Cl)cc1", "note": "(configuration not stated)", "Potency": "inactive"}, {"smiles": "CCCCNC(=O)c1ccc(-n2c(=S)[nH]c3ccccc3c2=O)cc1", "Potency": "inactive"}, {"smiles": "CN(C(=O)CSc1nnc(-c2ccc(C(C)(C)C)cc2)n1C)C1CCS(=O)(=O)C1", "note": "(configuration not stated)", "activity, negative = inhibition": "1.39% [at 12.7 µM]"}, {"smiles": "C=CCN(C(=O)Nc1ccc2c(c1)nc(C)n2C)c1ccccc1", "activity, negative = inhibition": "10.6% [at 12.7 µM]"}, {"smiles": "COc1ccccc1NC(=O)Cn1cnc2ccc(S(=O)(=O)N3CCC(C)CC3)cc2c1=O", "Potency": "inactive"}, {"smiles": "CC[n+]1c(C)n(-c2ccccc2)c2ccc(NC(C)=O)cc21", "Potency": "14.1 µM (active)"}, {"smiles": "CCn1c(SCC(=O)NC2CC2)nnc1-c1ccncc1", "Potency": "inactive"}]}]}
